{"source": "PubChem BioAssay (NCI)", "note": "The panel holds about 83,000 compounds, 20% with a hit somewhere; the sample as a whole holds those more often.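 Note: values are percent growth. 100 is the growth of untreated cells, values between 100 and 0 indicate rising inhibition; between -100 and 0 indicates cell death.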 Active and inactive are the calls of the source. Rule for the calls: active = growth percent below 10; inactive = the rest.", "data": [{"tested_on": "HL-60(TB) leukemia", "assay": "NCI-60 one-dose screen, 48 h (100 = growth as untreated, 0 = no growth, -100 = all killed)", "details": "10 µM unless noted", "values": [{"smiles": "S=C(Cc1ccc2c(c1)CCCC2)N1CCOCC1", "growth": "85% (inactive)"}, {"smiles": "COc1cc(/C=N/Nc2ccc(Br)cc2)cc(OC)c1OC", "growth": "33% (inactive)"}, {"smiles": "Cc1ccc(C)n1/C=C/n1c(C)ccc1C", "growth": "128% (inactive)"}, {"smiles": "O=C(NN=C1CCCCC1)C(=O)NN=C1CCCCC1", "growth": "81.5% (inactive)"}, {"smiles": "Cc1ccnc2c1ccc1c(C)ccnc12", "growth": "-5.64% (active)"}, {"smiles": "CS(=O)(=O)c1ccc(-c2nc3cc(Cl)ccc3n2CC(=O)N/N=C/c2ccc(Cl)cc2)cc1", "growth": "25.3% (inactive)"}, {"smiles": "Cc1ccc(S(=O)(=O)NCN2C(=O)c3ccccc3C2=O)cc1", "growth": "106% (inactive)"}, {"smiles": "COc1cc2oc(-c3cccc(C(=O)Nc4ccc(C)cc4)c3)cc(=O)c2c(OC)c1OC", "growth": "7.26% (active)"}, {"smiles": "CCCCN1CCN(c2ccc3nc(-c4ccc5nc(-c6ccc(OCC)cc6)[nH]c5c4)[nH]c3c2)CC1", "growth": "34.3% (inactive)"}, {"smiles": "Cc1ccc(S(=O)(=O)Oc2ccc3c4c(c(=O)oc3c2)CCCCC4)cc1", "growth": "20.4% (inactive)"}, {"smiles": "COC(=O)[C@]12CC[C@@H](C)[C@H](C)[C@@H]1C1=CC[C@@H]3[C@@]4(C)C[C@@H](O)OC[C@](C)(C=O)C4C(=O)C[C@@]3(C)[C@]1(C)CC2", "note": "(some centres undefined)", "growth": "-13.3% (active)"}, {"smiles": "CC[C@H](Nc1ncnc2nc[nH]c12)c1nc2cccc(CC(=O)c3ccc(C(=O)NO)cc3)c2c(=O)n1-c1ccccc1", "growth": "75.5% (inactive)"}, {"smiles": "Nc1ccc2c(c1)c(N)nn2C(=O)Nc1ccc(Cc2ccccc2)cc1", "growth": "16.4% (inactive)"}, {"smiles": "Nc1c(C(=O)Nc2cccc(Br)c2)sc2nc3c(cc12)C(=O)CCC3", "growth": "49.7% (inactive)"}]}]}
